Inconclusive results are not listed. Activity calls are given as the source filed them. Calls come from the whole dose curve.
molecular target: Nucleoprotein (Lymphocytic choriomeningitis virus (strain Armstrong)) (UniProt P09992); test: qHTS for Inhibitors of the Functional Ribonucleoprotein Complex (vRNP) of Lymphocytic Choriomeningitis Arenaviruses (LCMV): LCMV Primary Screen - GLuc reporter signal (AID 1347086); conditions: LCMV minigenome vRNP cell assay, Gaussia luciferase reporter; series mostly up to 57.5 µM; activity change, negative = inhibition: at the top concentration; note: nearly all actives have a fitted effect of over 70% in size
Sequence (P09992 whole entry, looked up): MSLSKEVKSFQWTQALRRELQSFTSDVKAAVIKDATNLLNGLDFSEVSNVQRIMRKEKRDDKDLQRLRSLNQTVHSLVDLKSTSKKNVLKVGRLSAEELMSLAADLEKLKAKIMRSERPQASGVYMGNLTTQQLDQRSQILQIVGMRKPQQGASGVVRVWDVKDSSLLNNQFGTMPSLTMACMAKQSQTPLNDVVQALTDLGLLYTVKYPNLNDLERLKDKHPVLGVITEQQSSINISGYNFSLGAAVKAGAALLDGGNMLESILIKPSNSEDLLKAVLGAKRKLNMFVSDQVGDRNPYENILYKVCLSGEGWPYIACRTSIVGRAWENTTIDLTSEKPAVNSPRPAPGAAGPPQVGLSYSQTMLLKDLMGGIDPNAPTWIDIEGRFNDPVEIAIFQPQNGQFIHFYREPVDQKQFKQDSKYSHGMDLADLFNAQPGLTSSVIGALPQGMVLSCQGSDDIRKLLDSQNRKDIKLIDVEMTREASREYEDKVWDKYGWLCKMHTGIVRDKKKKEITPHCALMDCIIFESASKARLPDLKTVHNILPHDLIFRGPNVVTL
% is set by controls: 0 for no effect and ±100 for the full control effect.

Structure (SMILES)	activity change, negative = inhibition
COc1ccc(-c2coc3cc(OC)cc(O)c3c2=O)cc1	10.4% (inactive)
CC/C=C\CCOC(=O)CCCCC	12.7% [at 115 µM] (inactive)
COc1cc(C2c3cc4c(c(O)c3CC3COC(=O)C32)OCO4)cc(OC)c1O (stereo not given)	-75% (inactive)
CN1CCc2cc3c(cc2C1)OCO3	10.3% (inactive)
CC(C)=CCC1=C(O)[C@](O)(CC=C(C)C)C(=O)C(C(=O)CC(C)C)=C1O	-9.58% (inactive)
CC(C)NC(=O)NCCCCCCS(C)=O (stereo not given)	22.6% (inactive)
C[C@@]12CC[C@H]3OC(=O)C=C3C1CC[C@@]13CC(CCC12)[C@](CO)(O[C@H]1O[C@H](CO)[C@@H](O)[C@H](O)[C@H]1O)C3 (stereo not given in full)	14.8% (inactive)
COC(=O)C1=CO[C@@H](OC2OC(CO)C(O)C(O)C2O)[C@@H]2C(CO)=CC[C@H]12 (stereo not given in full)	18.5% (inactive)
O=C(O)c1cc(N(Cc2ccccc2O)Cc2ccccc2O)ccc1O	-8.55% (inactive)
COc1c(-c2ccc(O)cc2)oc2cc(O)cc(O)c2c1=O	-31.1% (inactive)
COc1ccc([C@H]2c3cc(OC)c(OC)cc3C[C@@H](C)[C@@H]2C)cc1OC	16.7% (inactive)
CC(O)C1C(=O)N2C(C(=O)O)=C(SC3CNC(C(=O)N(C)C)C3)C(C)C12 (stereo not given)	12.8% (inactive)
C[N+](C)(C)C[C@H](O)CC(=O)[O-]	22% (inactive)
C/C=C(/CC[C@@H](C)[C@H]1CC[C@H]2C3=CC[C@H]4[C@H](C)[C@@H](O)CC[C@]4(C)[C@H]3CC[C@]12C)C(C)C	10.9% (inactive)
O=C(OCCc1ccccc1)c1ccccc1	-2.36% [at 115 µM] (inactive)
O=C1N[C@@H](Cc2c[nH]c3ccccc23)C(=O)N[C@H]1Cc1c[nH]c2ccccc12	-21.1% (inactive)
O=C(O)CCC[C@H](O)\C=C/C=C/C=C/[C@H](O)C/C=C\CCCCCO	-1.08% [at 0.757 µM] (inactive)
CC[C@@H]1C=C(C)C[C@H](C)C[C@H](OC)[C@H]2O[C@@](O)(C(=O)C(=O)N3CCCC[C@@H]3C(=O)O[C@H](C(C)=C[C@@H]3CC[C@H](Cl)[C@H](OC)C3)[C@H](C)[C@@H](O)CC1=O)[C@H](C)C[C@H]2OC	4.99% (inactive)
COc1cc(OC)c2c(-c3ccccc3)cc(=O)oc2c1	-7.74% (inactive)
CC[C@H]1NC(=O)[C@@H](NC(=O)c2ncccc2O)[C@@H](C)OC(=O)[C@H](c2ccccc2)NC(=O)[C@@H]2CC(=O)CCN2C(=O)[C@H](Cc2ccccc2)N(C)C(=O)[C@@H]2CCCN2C1=O	27.7% (inactive)

Structure (SMILES)	activity change, negative = inhibition
CC(c1c(O)c2ccccc2[nH]c1=O)C1(C)CCC(O)C(C)(C)O1 (stereo not given)	-2.38% (inactive)
CC12C=CC(=O)C=C1CCC1C2CCC2(C)C(C(=O)CO)CCC12 (stereo not given)	-3.17% (inactive)
COc1ccc(C2Sc3ccccc3N(CCN(C)C)C(=O)C2OC(C)=O)cc1 (stereo not given)	-2.3% (inactive)
Cc1cc2c(c(CO)c1CCO)C(=O)[C@@H](C)[C@@H]2O	10.8% (inactive)
COC(=O)c1ccccc1OC	16.2% [at 115 µM] (inactive)
CCOC(=O)c1ccccc1	20.2% [at 115 µM] (inactive)
O=C(O)[C@@H]1Cc2c([nH]c3ccccc23)C2CCC(=O)N21 (stereo not given in full)	-3.29% (inactive)
CO[C@H]1/C=C\O[C@@]2(C)Oc3c(C)c(O)c4c(O)c(c5c(nc6cc(C)ccn65)c4c3C2=O)NC(=O)C(C)=CC=C[C@H](C)[C@H](O)[C@@H](C)[C@@H](O)[C@@H](C)[C@H](OC(C)=O)[C@H]1C	29.5% (inactive)
Cn1cnc2c(ncn2[C@@H]2O[C@H](CO)[C@@H](O)[C@H]2O)c1=N	19% (inactive)
CC1(C)C[C@H]2C3=CCC4[C@@]5(C)CC[C@H](O)C(C)(C)C5CC[C@@]4(C)[C@]3(C)[C@@H](O)[C@@H](O)[C@@]2(CO)[C@@H](O)[C@@H]1O (stereo not given in full)	12.6% (inactive)
CC/C=C\CCOC(C)OCC (stereo not given)	12.6% [at 115 µM] (inactive)
CC(=O)OC[C@]12CCC(C)=C[C@H]1O[C@@H]1[C@H](O)[C@@H](OC(C)=O)[C@@]2(C)[C@]12CO2	-105% (inactive)
OC1O[C@H](c2ccc3c(c2)OCO3)[C@H]2CO[C@H](c3ccc4c(c3)OCO4)[C@@H]12 (stereo not given in full)	4.69% (inactive)
CCc1cc(C(C)=NOCc2ccc(C3CCCCC3)c(C(F)(F)F)c2)ccc1CN1CC(C(=O)O)C1	-34.2% (inactive)
CCCCCCCCCCCCCC[C@@H](O)[C@@H](O)[C@@H](N)CO	19.8% (inactive)
COC(=O)c1cc2c([nH]c3ccccc32)c(C)n1	0.537% (inactive)
OC[C@H]1O[C@@H](O[C@H]2[C@@H](O)[C@@](O)(CO)O[C@@H]2CO)[C@H](O)[C@@H](O)[C@@H]1O	-4.79% (inactive)
CC1(C)CCC[C@]2(C)[C@H]3CCO[C@]3(C)CC[C@@H]12	26.3% [at 115 µM] (inactive)
COC(=O)CC1[C@@]2(C)C[C@]34OC5(C)OC6(C7CC(=O)OC(c8ccoc8)[C@]7(C)CCC6(O5)[C@]13C)C(OC(C)=O)[C@]4(OC(C)=O)C2OC(C)=O (stereo not given in full)	22.6% (inactive)
CC/C=C\CCCCCCCCCCOC(C)=O	0.782% [at 115 µM] (inactive)

Source: PubChem BioAssay (NCATS)
